# According to PubChem BioAssay:
# Calls of active or inactive are those of the source.
# What was measured:
# [1] = tested on: PRMT1 (protein arginine N-methyltransferase 1); test: small molecules binding arginine methyltransferase PRMT1 – biochemical, small-molecule microarray, 635 nm fluorescence, primary screen (AID 1088); details: higher = more signal;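 note: binding of Prmt1 protein to compounds spotted on small-molecule microarray slides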
# [2] = growth effects on S. cerevisiae YJM789 – YJM789 clinical isolate, OD600, 24 h, basal, primary screen (AID 1089); details: higher = more signal, called active from +8 up or from −8 down;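 note: growth of clinical yeast isolate S. cerevisiae YJM 789 seeded 1000 cells per well; test concentration not given here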
# [3] = S. pombe growth modifiers, basal conditions – strain 972, OD600, 24 h, no modulator, primary screen (AID 1090);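 note: basal condition with compound alone and no growth modifier present; test concentration not given here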; details: S. pombe 972 growth, higher = more signal, called active from +8 up or from −8 down
# [4] = budding yeast growth modifiers under rapamycin – strain BY4716, OD600, 96 h, primary screen (AID 1091); note: test concentration not given here; details: S. cerevisiae BY4716 + rapamycin, higher = more signal, called active from +8 up or from −8 down
# [5] = molecular target: Torsin-1A-interacting protein 2 (Homo sapiens) (UniProt Q8NFQ8); test: small molecules binding lysate-expressed LULL1 – cell lysate, human LULL1 lysate, 635/667 nm fluorescence, primary screen (AID 1092); details: small-molecule microarray, hLULL1 lysate binding, 635 nm fluorescence; higher = more signal;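 note: probe is lysate of COS7 cells overexpressing human LULL1; score merges per-feature 667 nm fluorescence with signal-to-noise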
# Chain of Torsin-1A-interacting protein 2 (Homo sapiens) (Q8NFQ8 whole entry, looked up): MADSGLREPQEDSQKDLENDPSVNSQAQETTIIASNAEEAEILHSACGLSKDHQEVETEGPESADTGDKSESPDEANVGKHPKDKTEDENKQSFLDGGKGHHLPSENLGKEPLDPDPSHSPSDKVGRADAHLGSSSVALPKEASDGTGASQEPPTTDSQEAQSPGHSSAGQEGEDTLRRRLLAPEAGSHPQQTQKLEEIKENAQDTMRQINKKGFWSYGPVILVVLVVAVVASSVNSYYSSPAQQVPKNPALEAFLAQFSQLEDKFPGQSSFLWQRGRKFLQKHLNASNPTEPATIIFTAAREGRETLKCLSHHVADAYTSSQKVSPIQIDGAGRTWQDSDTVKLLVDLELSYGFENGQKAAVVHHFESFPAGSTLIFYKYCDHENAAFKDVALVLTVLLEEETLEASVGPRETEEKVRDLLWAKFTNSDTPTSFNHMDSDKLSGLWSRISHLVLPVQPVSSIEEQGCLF
# [6] = optical density change of DRC41 E. coli – strain DRC41, OD650, 24 h, E. coli filamentation project, primary screen (AID 1093);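 note: MC1000 strain lacking acrAB efflux and sulA so SOS filamentation is blocked; test concentration not given here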; details: E. coli DRC41 growth, higher = more signal, called active from +8 up or from −8 down
# [7] = probe aLefty2 binding to arrayed compounds – biochemical, biotinylated probe, 635/667 nm fluorescence, primary screen (AID 1094); details: small-molecule microarray, higher = more signal;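 note: score merges spot fluorescence near 667 nm with spot signal-to-noise ratio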
# [8] = tested on: Noggin (protein binding on small-molecule microarray); test: small molecules binding Noggin protein – biochemical, 635/667 nm fluorescence, primary screen (AID 1095); details: 635 nm fluorescence, higher = more signal;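 note: score merges 667 nm feature fluorescence with signal to noise over triplicate slides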
# [9] = molecular target: Neurogenic locus notch homolog protein 3 (Homo sapiens) (UniProt Q9UM47); test: small molecules binding NOTCH3 protein – biochemical, 635/667 nm fluorescence, primary screen (AID 1096); details: small-molecule microarray, 635 nm fluorescence, higher = more signal
# Chain of Neurogenic locus notch homolog protein 3 (Homo sapiens) (Q9UM47 whole entry, looked up): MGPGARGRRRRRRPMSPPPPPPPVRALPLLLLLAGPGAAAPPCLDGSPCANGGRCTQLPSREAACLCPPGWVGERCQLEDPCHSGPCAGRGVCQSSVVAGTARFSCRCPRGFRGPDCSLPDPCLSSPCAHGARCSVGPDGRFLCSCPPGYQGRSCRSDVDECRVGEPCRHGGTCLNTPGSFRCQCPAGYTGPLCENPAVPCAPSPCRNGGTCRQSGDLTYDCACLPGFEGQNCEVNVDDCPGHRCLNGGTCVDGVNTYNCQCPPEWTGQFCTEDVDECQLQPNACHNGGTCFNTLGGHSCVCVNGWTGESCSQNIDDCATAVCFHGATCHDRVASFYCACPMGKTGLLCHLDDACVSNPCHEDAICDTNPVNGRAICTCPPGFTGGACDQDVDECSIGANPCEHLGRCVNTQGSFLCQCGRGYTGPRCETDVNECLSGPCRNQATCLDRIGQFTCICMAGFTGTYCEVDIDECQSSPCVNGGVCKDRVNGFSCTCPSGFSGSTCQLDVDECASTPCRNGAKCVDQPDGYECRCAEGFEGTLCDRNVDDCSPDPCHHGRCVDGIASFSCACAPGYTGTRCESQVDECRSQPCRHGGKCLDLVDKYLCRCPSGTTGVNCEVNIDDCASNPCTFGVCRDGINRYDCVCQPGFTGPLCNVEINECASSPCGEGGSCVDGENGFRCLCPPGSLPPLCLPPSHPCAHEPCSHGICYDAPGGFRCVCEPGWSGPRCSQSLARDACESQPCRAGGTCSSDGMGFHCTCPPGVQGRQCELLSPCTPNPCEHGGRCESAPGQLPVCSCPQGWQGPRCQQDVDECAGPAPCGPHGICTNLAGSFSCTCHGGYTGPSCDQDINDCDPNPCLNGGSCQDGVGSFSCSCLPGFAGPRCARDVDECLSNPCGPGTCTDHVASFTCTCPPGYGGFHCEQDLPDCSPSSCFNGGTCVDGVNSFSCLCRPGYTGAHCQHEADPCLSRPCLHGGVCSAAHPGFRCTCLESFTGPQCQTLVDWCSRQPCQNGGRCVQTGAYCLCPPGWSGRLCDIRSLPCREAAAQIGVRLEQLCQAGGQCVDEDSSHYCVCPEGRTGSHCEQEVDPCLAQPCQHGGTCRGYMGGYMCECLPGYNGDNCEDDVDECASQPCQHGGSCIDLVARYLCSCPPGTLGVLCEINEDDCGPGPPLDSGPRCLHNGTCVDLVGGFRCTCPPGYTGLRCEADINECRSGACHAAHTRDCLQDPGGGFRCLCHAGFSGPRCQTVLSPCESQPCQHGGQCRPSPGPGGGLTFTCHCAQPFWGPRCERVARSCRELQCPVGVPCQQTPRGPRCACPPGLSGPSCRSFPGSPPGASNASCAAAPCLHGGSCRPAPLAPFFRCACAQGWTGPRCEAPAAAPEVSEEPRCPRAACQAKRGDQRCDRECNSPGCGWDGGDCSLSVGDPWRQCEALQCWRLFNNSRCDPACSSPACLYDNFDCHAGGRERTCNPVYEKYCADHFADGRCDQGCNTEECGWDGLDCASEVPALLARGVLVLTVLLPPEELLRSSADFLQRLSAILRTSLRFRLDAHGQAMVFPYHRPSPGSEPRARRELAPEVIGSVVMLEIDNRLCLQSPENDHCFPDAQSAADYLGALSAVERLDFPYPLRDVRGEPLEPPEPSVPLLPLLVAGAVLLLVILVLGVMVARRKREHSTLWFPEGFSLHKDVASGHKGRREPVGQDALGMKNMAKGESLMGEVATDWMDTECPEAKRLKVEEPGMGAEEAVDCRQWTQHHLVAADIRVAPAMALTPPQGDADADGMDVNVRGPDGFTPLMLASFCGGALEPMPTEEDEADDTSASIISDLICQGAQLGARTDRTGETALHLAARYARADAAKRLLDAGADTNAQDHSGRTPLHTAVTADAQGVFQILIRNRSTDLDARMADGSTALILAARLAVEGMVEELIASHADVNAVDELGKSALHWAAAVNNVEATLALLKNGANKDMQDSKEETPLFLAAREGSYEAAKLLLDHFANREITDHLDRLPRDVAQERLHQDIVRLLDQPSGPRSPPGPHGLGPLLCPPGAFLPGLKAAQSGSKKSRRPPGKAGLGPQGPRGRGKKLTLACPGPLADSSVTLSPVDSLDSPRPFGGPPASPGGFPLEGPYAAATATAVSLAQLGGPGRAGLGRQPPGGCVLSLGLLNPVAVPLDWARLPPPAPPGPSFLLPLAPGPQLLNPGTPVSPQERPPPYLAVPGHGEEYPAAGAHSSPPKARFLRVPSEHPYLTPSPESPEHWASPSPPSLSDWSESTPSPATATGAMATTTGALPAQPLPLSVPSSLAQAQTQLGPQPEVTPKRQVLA
# [10] = probe aEGFR binding to arrayed compounds – biochemical, biotinylated probe, 635/667 nm fluorescence, primary screen (AID 1097); details: small-molecule microarray, higher = more signal;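 note: probe is a biotinylated anti-EGFR antibody binding compounds printed on slides; score combines fluorescence near 667 nm and signal to noise of each spot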
# [11] = tested on: Plasmodium falciparum Sir2 (PF13_0152, Sir2A); test: Plasmodium falciparum Sir2A binding compounds – biochemical, small-molecule microarray, 635 nm fluorescence, primary screen (AID 1098); details: fluorescence 635 nm, higher = more signal;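 note: score merges spot fluorescence intensity with its signal-to-noise ratio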
# [12] = probe aDKK1 binding to arrayed compounds – biochemical, biotinylated probe, 635/667 nm fluorescence, primary screen (AID 1099); details: small-molecule microarray, higher = more signal;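 note: score merges 667nm spot fluorescence with signal to noise across triplicate slides; reference of the scale not given here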
# [13] = probe aCHRDL2 binding to arrayed compounds – biochemical, biotinylated probe, 635/667 nm fluorescence, primary screen (AID 1100); details: small-molecule microarray, higher = more signal
# [14] = change in splice reporter luminescence, either direction, cell-based, HEK293, spliceosome inhibition project, primary screen (AID 1101); details: HEK293 splicing luciferase reporter, 24 h, higher = more signal, called active from +8 up or from −8 down;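 note: HEK293 cells carrying a splicing-competent luciferase reporter gene; test concentration not given here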
# [15] = molecular target: Fibroblast growth factor 10 (Homo sapiens) (UniProt O15520); test: compounds binding fibroblast growth factor 10 – biochemical, small-molecule microarray, 635 nm fluorescence, primary screen (AID 1102); details: FGF10 binding, fluorescence 635 nm, higher = more signal
# Chain of Fibroblast growth factor 10 (Homo sapiens) (O15520 whole entry, looked up): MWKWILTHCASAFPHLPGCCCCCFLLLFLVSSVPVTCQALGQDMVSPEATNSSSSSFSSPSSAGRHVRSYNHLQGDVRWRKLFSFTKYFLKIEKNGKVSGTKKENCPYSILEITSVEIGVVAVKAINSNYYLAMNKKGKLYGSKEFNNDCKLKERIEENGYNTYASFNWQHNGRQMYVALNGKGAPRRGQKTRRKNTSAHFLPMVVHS
# [16] = tested on: glycogen synthase kinase-3 (GSK3A per assay name; protocol says GSK3B); test: compounds binding glycogen synthase kinase-3 – biochemical, small-molecule microarray, 635 nm fluorescence, GSK3A, primary screen (AID 1103); details: fluorescence 635 nm, higher = more signal; note: the record names both GSK3A and GSK3B
# [17] = molecular target: Epidermal growth factor receptor (Homo sapiens) (UniProt P00533); test: compounds binding epidermal growth factor receptor – biochemical, small-molecule microarray, 635 nm fluorescence, primary screen (AID 1104); details: EGFR binding, higher = more signal;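 note: score merges 667 nm emission intensity with spot signal to noise over triplicate slides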
# Chain of Epidermal growth factor receptor (Homo sapiens) (P00533 whole entry, looked up): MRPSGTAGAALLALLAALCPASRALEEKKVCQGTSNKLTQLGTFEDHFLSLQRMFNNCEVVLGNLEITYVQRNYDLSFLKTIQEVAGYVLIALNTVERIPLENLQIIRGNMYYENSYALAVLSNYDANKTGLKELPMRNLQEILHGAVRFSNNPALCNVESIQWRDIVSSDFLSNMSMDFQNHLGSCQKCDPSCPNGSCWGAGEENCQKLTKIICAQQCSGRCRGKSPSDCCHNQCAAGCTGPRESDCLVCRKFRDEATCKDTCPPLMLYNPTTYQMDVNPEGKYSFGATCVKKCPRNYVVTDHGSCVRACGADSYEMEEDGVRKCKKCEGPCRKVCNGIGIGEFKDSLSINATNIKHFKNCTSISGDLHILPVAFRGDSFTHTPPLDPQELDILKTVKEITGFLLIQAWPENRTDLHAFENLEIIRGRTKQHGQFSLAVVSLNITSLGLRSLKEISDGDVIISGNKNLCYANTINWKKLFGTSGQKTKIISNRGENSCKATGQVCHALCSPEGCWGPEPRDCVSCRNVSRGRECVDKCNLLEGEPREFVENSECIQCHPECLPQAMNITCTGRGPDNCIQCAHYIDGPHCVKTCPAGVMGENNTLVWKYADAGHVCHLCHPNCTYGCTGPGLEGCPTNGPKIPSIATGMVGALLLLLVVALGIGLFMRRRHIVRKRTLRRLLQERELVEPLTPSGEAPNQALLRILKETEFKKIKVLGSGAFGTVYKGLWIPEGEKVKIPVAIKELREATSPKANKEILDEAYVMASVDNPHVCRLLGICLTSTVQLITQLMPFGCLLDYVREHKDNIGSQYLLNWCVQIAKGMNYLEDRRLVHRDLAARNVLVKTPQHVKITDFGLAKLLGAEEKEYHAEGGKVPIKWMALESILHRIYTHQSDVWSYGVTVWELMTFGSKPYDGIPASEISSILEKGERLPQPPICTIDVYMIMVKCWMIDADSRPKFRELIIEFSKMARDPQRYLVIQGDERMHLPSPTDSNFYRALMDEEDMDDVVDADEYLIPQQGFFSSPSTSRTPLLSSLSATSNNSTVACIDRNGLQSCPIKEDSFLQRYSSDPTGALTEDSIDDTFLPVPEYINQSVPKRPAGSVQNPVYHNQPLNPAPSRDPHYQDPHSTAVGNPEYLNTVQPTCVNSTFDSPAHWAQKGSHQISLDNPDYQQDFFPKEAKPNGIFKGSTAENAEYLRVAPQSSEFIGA
# [18] = molecular target: Follistatin-related protein 3 (Homo sapiens) (UniProt O95633); test: compounds binding follistatin-related protein 3 – biochemical, small-molecule microarray, 635 nm fluorescence, primary screen (AID 1105); details: FSTL3 binding, higher = more signal;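 note: score merges emission near 667 nm and signal to noise per printed spot across three slides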
# Chain of Follistatin-related protein 3 (Homo sapiens) (O95633 whole entry, looked up): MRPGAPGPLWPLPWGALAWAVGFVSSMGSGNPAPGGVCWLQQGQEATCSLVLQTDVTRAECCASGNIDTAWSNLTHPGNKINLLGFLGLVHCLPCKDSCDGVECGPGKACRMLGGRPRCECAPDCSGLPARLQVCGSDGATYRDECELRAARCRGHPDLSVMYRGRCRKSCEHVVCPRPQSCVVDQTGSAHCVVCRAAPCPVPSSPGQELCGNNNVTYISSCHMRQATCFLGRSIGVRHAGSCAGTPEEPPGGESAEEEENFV
# [19] = molecular target: Dickkopf-related protein 1 (Homo sapiens) (UniProt O94907); test: small molecules binding DKK1 protein – biochemical, small-molecule microarray, 635 nm fluorescence scan, primary screen (AID 1106); details: higher = more signal;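 note: score merges emission near 667 nm with signal to noise over three replicate slides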
# Chain of Dickkopf-related protein 1 (Homo sapiens) (O94907 whole entry, looked up): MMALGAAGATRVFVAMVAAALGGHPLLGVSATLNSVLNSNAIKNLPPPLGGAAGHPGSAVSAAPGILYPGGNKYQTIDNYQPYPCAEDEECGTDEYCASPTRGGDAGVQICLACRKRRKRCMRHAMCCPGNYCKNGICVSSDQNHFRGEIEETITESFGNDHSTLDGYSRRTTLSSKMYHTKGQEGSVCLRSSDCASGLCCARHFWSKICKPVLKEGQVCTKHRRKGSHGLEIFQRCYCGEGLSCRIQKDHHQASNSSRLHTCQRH
# [20] = tested on: Inhibin beta A chain (activin A); test: small molecules binding activin A – biochemical, small-molecule microarray, 635 nm fluorescence scan, primary screen (AID 1107); details: INHBA, higher = more signal;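 note: mouse activin A protein probed at 4.33 µg/mL on printed slides; score merges bound-protein fluorescence near 667 nm with spot signal-to-noise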
Structure (SMILES),composite z-score [1],z-score [2],z-score [3],z-score [4],composite z-score [5],z-score [6],composite z-score [7],composite z-score [8],composite z-score [9],composite z-score [10],composite z-score [11],composite z-score [12],composite z-score [13],z-score [14],composite z-score [15],composite z-score [16],composite z-score [17],composite z-score [18],composite z-score [19],composite z-score [20]
COc1ccc(C(=O)Nc2ccc(CN3C(=O)[C@]4(O[C@H](CC(=O)N5Cc6ccccc6C[C@H]5CO)[C@@H]([Si](C)(C)c5ccc(OC)cc5)[C@@H]4C)c4ccccc43)cc2)cc1,1.56,0.186 (inactive),1.04 (inactive),3.94 (inactive),1.77,0.315 (inactive),-0.145,1.34,1.13,-0.096,1.57,-0.196,-0.165,-1.18 (inactive),1.06,0.837,0.749,0.833,0.786,0.518
[N-]=[N+]=Nc1ccccc1C[C@]1(C(=O)N2CCOCC2)COC(c2ccc(OCCCO)cc2)=N1,1.56,-2.05 (inactive),-5.79 (inactive),-2.08 (inactive),3.51,1.91 (inactive),0.0446,0.182,1.06,0.0308,1.6,0.399,0.948,-0.59 (inactive),0.613,1.33,-0.262,0.634,-0.259,0.959
C=C[C@H]1C(C(=O)OCC)=CC[C@@H](c2ccccc2)N1S(=O)(=O)c1ccc(C)cc1,0.895,0.293 (inactive),1.12 (inactive),1.86 (inactive),2.94,-0.558 (inactive),0.174,0.705,1.13,-0.0531,1.05,0.158,0.587,-2.78 (inactive),0.922,1.3,0.224,1.11,0.0288,1.34
CC(C)(C)OC(=O)CC[C@@]1(C(=O)NCC(O)CO)N=C(c2ccc(OCCCO)cc2)O[C@@H]1c1ccccc1CN=[N+]=[N-] (stereo not given in full),0.782,-0.614 (inactive),0.0076 (inactive),-0.753 (inactive),2.89,0.188 (inactive),-0.0691,0.153,0.558,-0.0229,0.552,0.726,0.918,-0.0605 (inactive),0.364,0.706,-0.0699,0.335,-0.39,0.349
CO[C@H]1O[C@H](CO)[C@@H](OC(=O)Nc2ccc3c(c2)OCO3)[C@H](OC(=O)Nc2ccc3c(c2)OCO3)[C@@H]1OC(=O)Nc1ccc2c(c1)OCO2,1.54,1.15 (inactive),1.37 (inactive),5.69 (inactive),3.44,0.508 (inactive),0.0909,0.643,1.03,-0.039,1.33,0.203,0.195,-0.714 (inactive),1.39,1.23,0.273,1.41,0.378,0.762
CN(C)C(=O)[C@@]1(Cc2ccccc2)N=C(c2ccc(OCCCO)cc2)O[C@H]1c1ccccc1,0.584,-0.826 (inactive),-2.23 (inactive),0.221 (inactive),3.4,0.982 (inactive),0.344,-0.642,0.229,0.642,1.46,1.26,1.24,-0.24 (inactive),1.2,1.18,-0.591,0.109,-0.273,0.139
CCCCCN1CC=CC23O[C@@H]4/C=C\CCC(C)OC(=O)C4[C@H]2C(=O)N(C(CO)C(C)C)[C@@H]3C1=O (stereo not given in full),0.0839,-0.646 (inactive),-0.957 (inactive),-1.02 (inactive),2.1,1.5 (inactive),-0.506,-0.087,0.165,-0.14,1.63,-0.612,-0.288,0.139 (inactive),0.0694,-0.169,-0.538,0.0876,-0.543,1.18
C=CC[C@H](OC(=O)Nc1ccc(SC)cc1)c1ccc(O)c2ccccc12,1.54,-23.9 (active),-19.8 (active),-1.38 (inactive),2.8,1.42 (inactive),-0.112,1.1,1.1,-0.128,0.731,-0.0313,0.296,-2.98 (inactive),0.972,1.29,0.961,1.08,0.778,0.932
O=C1N(Cc2ccccc2)c2ccccc2C[C@]12N=C(c1ccc(OCCCO)cc1)O[C@@H]2c1ccccc1,1.21,1.1 (inactive),0.6 (inactive),5.61 (inactive),2.42,0.316 (inactive),0.102,0.885,1.03,-0.0549,0.25,0.035,0.333,0.214 (inactive),0.796,0.914,0.498,0.935,0.271,0.736
CCCCC(CC)C(O)C1C=CC2C(=O)N(C)C(=O)C2N1Nc1ccccc1 (stereo not given),1.36,0.307 (inactive),-0.592 (inactive),0.695 (inactive),2.87,-0.931 (inactive),-0.121,0.123,1.03,-0.154,0.579,0.559,0.0302,1.48 (inactive),0.304,0.598,-0.248,0.192,-0.0617,0.864
CC(C)C(O)C1C=CC2C(=O)N(c3ccccc3)C(=O)C2N1Nc1ccccc1 (stereo not given),1.34,0.0864 (inactive),-2.24 (inactive),0.108 (inactive),3.42,-0.304 (inactive),0.0436,0.948,1.07,-0.0023,1.06,0.584,0.432,-0.307 (inactive),1.22,0.0942,0.34,1.41,-0.0988,0.326
